Our source for the growth values is PubChem BioAssay (NCI).

Test systems include HCT-15 colon; HT29 colon; SNB-75 CNS; SNB-19 CNS; U251 CNS; PC-3 prostate; SK-MEL-5 melanoma; UACC-62 melanoma; LOX IMVI melanoma; SK-MEL-28 melanoma; SK-MEL-2 melanoma; EKVX NSCLC; SN12C renal; UO-31 renal; TK-10 renal; ACHN renal; CAKI-1 renal; A498 renal; CCRF-CEM leukemia; MOLT-4 leukemia.
Experiment in all cases: NCI-60 one-dose screen, 48 h (100 = growth as untreated, 0 = no growth, -100 = all killed)
Settings in all cases: 10 µM unless noted

Each structure is given as a SMILES string. The panel holds about 83,000 compounds, 20% with a hit somewhere; the sample as a whole holds those more often.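 Note: values are percent growth. 100 is the growth of untreated cells, values between 100 and 0 indicate rising inhibition; between -100 and 0 indicates cell death.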 A number with no mark means an inactive call. Active and inactive are the calls of the source. The calls were made as follows: active = growth percent below 10; inactive = the rest.

Turning to `Cc1cn(C)cn1`, the growth in the experiment on HCT-15 colon is 99%; in the experiment with HT29 colon, 98.7%; with SNB-75 CNS it was 98.7%; with SNB-19 CNS, 107%; with U251 CNS it was 98%; with PC-3 prostate it was 93.9%. Besides, the growth in the experiment with SK-MEL-5 melanoma was 112%; in the experiment on UACC-62 melanoma, 105%; in the experiment with LOX IMVI melanoma it was 94.6%; in the experiment on SK-MEL-28 melanoma, 109%; with SK-MEL-2 melanoma, 103%; with EKVX NSCLC, 105%. The growth was 105% in the experiment with SN12C renal; 82.5% in the experiment on UO-31 renal; 95.9% in the experiment with TK-10 renal; 108% with ACHN renal; 88.7% in the experiment on CAKI-1 renal; 114% in the experiment on A498 renal. Also, the growth is 97.3% with CCRF-CEM leukemia and 105% with MOLT-4 leukemia.
On to `O=[N+]([O-])c1ccccc1Sc1ccccc1[N+](=O)[O-]`, for which the growth with HCT-15 colon is 99.1%; with HT29 colon, 92%; in the experiment with SNB-75 CNS, 80.8%; in the experiment on SNB-19 CNS, 106%; in the experiment on U251 CNS, 90.6%; in the experiment with PC-3 prostate, 87.5%. In addition, the growth is 97.3% with SK-MEL-5 melanoma; 100% in the experiment with UACC-62 melanoma; 91.8% in the experiment with LOX IMVI melanoma; 109% in the experiment on SK-MEL-28 melanoma; 97.2% with SK-MEL-2 melanoma; 91.2% in the experiment with EKVX NSCLC. The growth was 75.5% in the experiment on UO-31 renal; 85.2% in the experiment with TK-10 renal; 102% in the experiment with ACHN renal; -54.5% (active) with CAKI-1 renal; 81.2% in the experiment on A498 renal; 107% with CCRF-CEM leukemia. Besides, the growth with MOLT-4 leukemia is 94.8%.
`Cc1ccc(Cc2cnc(NC(=O)/C=C/c3ccc(C)o3)s2)cc1`: the growth with HCT-15 colon was 19.9%; in the experiment on HT29 colon it was 11.4%; in the experiment on SNB-75 CNS it was 26.7%; in the experiment with SNB-19 CNS, 56.4%; with U251 CNS, 41.9%; in the experiment with PC-3 prostate, 33.3%. For the same molecule, the growth in the experiment with SK-MEL-5 melanoma was 23.8%; with UACC-62 melanoma it was 31.9%; with LOX IMVI melanoma, 49.5%; in the experiment with SK-MEL-28 melanoma, 65.5%; in the experiment with SK-MEL-2 melanoma, 53.8%; in the experiment on EKVX NSCLC, 49.7%. The growth was 51.7% in the experiment on SN12C renal; 48.5% in the experiment with UO-31 renal; 40.4% in the experiment on ACHN renal; 36% in the experiment on CAKI-1 renal; 25.1% in the experiment on A498 renal; 27.8% in the experiment on CCRF-CEM leukemia. For the same molecule, the growth in the experiment on MOLT-4 leukemia was 37.6%.
In the case of `O=CCCCOCc1ccccc1`, the growth was 98.5% in the experiment with HCT-15 colon; 97.2% in the experiment on HT29 colon; 87.8% in the experiment with SNB-75 CNS; 100% with SNB-19 CNS; 104% in the experiment on U251 CNS; 95.6% in the experiment on PC-3 prostate. Also, the growth in the experiment with SK-MEL-5 melanoma is 100%; with UACC-62 melanoma, 95.2%; in the experiment on LOX IMVI melanoma it was 99%; with SK-MEL-28 melanoma, 112%; in the experiment on SK-MEL-2 melanoma, 104%; in the experiment with EKVX NSCLC, 95.6%. The growth in the experiment on SN12C renal was 98.8%; in the experiment on UO-31 renal, 95%; in the experiment on ACHN renal it was 101%; in the experiment on CAKI-1 renal, 98.1%; with A498 renal it was 85.8%; in the experiment with CCRF-CEM leukemia, 104%. In the experiment on MOLT-4 leukemia, the growth was 103%.
Take `CCN(CC)CCCC(Cc1ccccc1)Nc1c2ccc(Cl)cc2nc2ccc(OC)cc12` (stereo not drawn): the growth in the experiment with HCT-15 colon was 2.58% (active); in the experiment on HT29 colon, 16.3%; in the experiment on SNB-75 CNS it was 10.6%; with SNB-19 CNS, 34.7%; in the experiment with U251 CNS, 9.64% (active); in the experiment on PC-3 prostate, 44.8%. Also, the growth with SK-MEL-5 melanoma is -93.6% (active); in the experiment with UACC-62 melanoma it was -61.2% (active); with LOX IMVI melanoma, -67.8% (active); in the experiment on SK-MEL-28 melanoma, -79.3% (active); in the experiment with SK-MEL-2 melanoma it was 7.91% (active); in the experiment on EKVX NSCLC, 26.6%. In addition, the growth in the experiment on SN12C renal is 73.6%; in the experiment on UO-31 renal, -39.6% (active); with ACHN renal it was -39.2% (active); in the experiment with CAKI-1 renal it was 32.6%; in the experiment on A498 renal it was 46.8%; in the experiment on CCRF-CEM leukemia it was -0.463% (active). Besides, in the experiment on MOLT-4 leukemia, the growth was 4.64% (active).
Regarding `Cc1ccc(S(=O)(=O)N2CCCN(c3nc(-c4ccccc4)nc4nc(-c5ccccc5)oc34)CC2)cc1`, the growth in the experiment with HCT-15 colon is 114%; with HT29 colon it was 120%; in the experiment with SNB-75 CNS, 105%; with SNB-19 CNS, 102%; with U251 CNS, 104%; in the experiment on PC-3 prostate, 96.3%. The growth was 98.9% with SK-MEL-5 melanoma; 101% in the experiment with UACC-62 melanoma; 95.4% with LOX IMVI melanoma; 108% with SK-MEL-28 melanoma; 103% in the experiment with SK-MEL-2 melanoma; 112% with EKVX NSCLC. The growth in the experiment on SN12C renal is 97.6%; with UO-31 renal it was 76.8%; with ACHN renal, 103%; in the experiment on CAKI-1 renal it was 93.2%; in the experiment on A498 renal it was 106%; with CCRF-CEM leukemia it was 106%. Also, the growth in the experiment on MOLT-4 leukemia was 95%.
Consider `CN(C)Cc1cc(C(C)(C)C)cc(Br)c1O`, for which the growth in the experiment on HCT-15 colon is 95.6%; in the experiment with HT29 colon, 81.8%; in the experiment on SNB-75 CNS, 91.5%; with SNB-19 CNS it was 113%; in the experiment on U251 CNS it was 107%; in the experiment with PC-3 prostate it was 90.5%. Further, the growth with SK-MEL-5 melanoma is 96.1%; in the experiment on UACC-62 melanoma, 101%; with LOX IMVI melanoma, 103%; with SK-MEL-28 melanoma, 112%; with SK-MEL-2 melanoma, 113%; in the experiment on EKVX NSCLC, 96.8%. Also, the growth in the experiment with SN12C renal was 105%; in the experiment on UO-31 renal, 98%; in the experiment with ACHN renal it was 108%; with CAKI-1 renal, 91.6%; with A498 renal it was 90.6%; with CCRF-CEM leukemia it was 116%. For the same molecule, the growth in the experiment on MOLT-4 leukemia is 110%.
As to `CC1(C)N=C(N)N=C(N)N1c1ccc(S(=O)(=O)Nc2nccs2)cc1`, the growth in the experiment on HCT-15 colon is 103%; in the experiment on HT29 colon it was 102%; in the experiment with SNB-75 CNS, 64.9%; with SNB-19 CNS, 98.2%; in the experiment with U251 CNS, 103%; in the experiment on PC-3 prostate, 93.7%. The growth in the experiment on SK-MEL-5 melanoma is 106%; in the experiment with UACC-62 melanoma it was 93.6%; in the experiment with LOX IMVI melanoma, 100%; in the experiment with SK-MEL-28 melanoma, 106%; in the experiment on SK-MEL-2 melanoma, 106%; in the experiment with EKVX NSCLC, 102%. Besides, the growth in the experiment with SN12C renal was 95.2%; with UO-31 renal, 89.5%; in the experiment with ACHN renal, 108%; in the experiment on CAKI-1 renal, 94.3%; in the experiment with A498 renal, 96.2%; in the experiment on CCRF-CEM leukemia it was 101%. In addition, the growth in the experiment with MOLT-4 leukemia is 103%.
